Data: PubChem BioAssay (NCATS)
Results filed as inconclusive are left out. The source made the active and inactive calls. The call rests on the fitted dose curve; in most records, active means well fitted curve in the direction sought with a large enough effect; inconclusive means small, poorly fitted or top-dose-only effect, or another doubt; inactive means no such curve, though single readings can be large; an effect the other way counts as inactive or inconclusive.

Tests used:
[1] = qHTS of pediatric cancer cell lines to identify multiple opportunities for drug repurposing: Primary screen for NB-EBc1 cells (AID 1347095)
How it was run: (§1)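 Cells plated at 500-1,000/well in growth medium, compounds added after 5 h. MIPE tested at 11 points (from 0.78 nM), NPC at 8 points (from 0.59 nM). CellTiter-Glo luminescence after 48 h; concentration-response curves from primary screen.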

[2] = qHTS of pediatric cancer cell lines to identify multiple opportunities for drug repurposing: Primary screen for U-2 OS cells (AID 1347096); further: nearly all actives have a fitted effect of over 50% in size
How it was run: (§2)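 Viability after 48 h compound treatment at 37C, 500-1,000 cells/well, read as ATP luminescence with CellTiter-Glo. Primary screens used 11-point (MIPE, 0.78 nM-46 µM) or 8-point (NPC, 0.59 nM-46 µM) final concentrations; follow-up screens used 11-point dilutions.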

[3] = qHTS of pediatric cancer cell lines to identify multiple opportunities for drug repurposing: Primary screen for Saos-2 cells (AID 1347097); further: nearly all actives have a fitted effect of over 40% in size
How it was run: as §1

[4] = qHTS of pediatric cancer cell lines to identify multiple opportunities for drug repurposing: Primary screen for SK-N-SH cells (AID 1347098); further: nearly all actives have a fitted effect of over 65% in size; further: potency means the concentration at half of the fitted maximal effect
How it was run: (§3)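 Cells (500-1,000/well) rested 5 h, then received compounds for 48 h; metabolically active cells were measured by CellTiter-Glo luminescence. Final concentrations spanned up to 46 µM (MIPE, 11-point) or 0.59 nM-46 µM (NPC, 8-point) in primary screens, 11-point in follow-ups.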

[5] = qHTS of pediatric cancer cell lines to identify multiple opportunities for drug repurposing: Primary screen for NB1643 cells (AID 1347099); further: nearly all actives have a fitted effect of over 50% in size
How it was run: as §1

[6] = qHTS of pediatric cancer cell lines to identify multiple opportunities for drug repurposing: Primary screen for LAN-5 cells (AID 1347100)
How it was run: as §2

[7] = qHTS of pediatric cancer cell lines to identify multiple opportunities for drug repurposing: Primary screen for BT-12 cells (AID 1347101); further: nearly all actives have a fitted effect of over 25% in size
How it was run: as §3

[8] = qHTS of pediatric cancer cell lines to identify multiple opportunities for drug repurposing: Primary screen for Rh18 cells (AID 1347102); further: nearly all actives have a fitted effect of over 65% in size
How it was run: as §2

[9] = qHTS of pediatric cancer cell lines to identify multiple opportunities for drug repurposing: Primary screen for OHS-50 cells (AID 1347103); further: nearly all actives have a fitted effect of over 40% in size; further: potency means the concentration at half of the fitted maximal effect
How it was run: as §3

[10] = qHTS of pediatric cancer cell lines to identify multiple opportunities for drug repurposing: Primary screen for RD cells (AID 1347104); further: nearly all actives have a fitted effect of over 55% in size
How it was run: as §1

[11] = qHTS of pediatric cancer cell lines to identify multiple opportunities for drug repurposing: Primary screen for MG 63 (6-TG R) cells (AID 1347105); further: nearly all actives have a fitted effect of over 50% in size
How it was run: as §1

[12] = qHTS of pediatric cancer cell lines to identify multiple opportunities for drug repurposing: Primary screen for control Hh wild type fibroblast cells (AID 1347106);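 further: series mostly up to about 46 µM; a drop in luminescence marks cytotoxicity and a rise apparent proliferation; nearly all actives have a fitted effect of over 55% in size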
How it was run: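 Cells (500-1,000/well) in growth media were settled 5 h at 37 degrees C, then given compounds for 48 h. Viability was read as CellTiter-Glo luminescence. Primary runs used MIPE at 11 points (0.78 nM-46 µM) and NPC at 8 points (0.59 nM-46 µM); follow-ups used 11 points.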

[13] = qHTS of pediatric cancer cell lines to identify multiple opportunities for drug repurposing: Primary screen for Rh30 cells (AID 1347107); further: series mostly up to about 46 µM; nearly all actives have a fitted effect of over 75% in size
How it was run: as §2

[14] = qHTS of pediatric cancer cell lines to identify multiple opportunities for drug repurposing: Primary screen for Rh41 cells (AID 1347108);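 further: series mostly up to about 46 µM; luminescence drop marks cytotoxic hits; nearly all actives have a fitted effect of over 70% in size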
How it was run: as §1

[15] = qHTS of pediatric cancer cell lines to identify multiple opportunities for drug repurposing: Confirmatory screen for NB1643 cells (AID 1347109); further: nearly all actives have a fitted effect of over 45% in size; further: potency means the concentration at half of the fitted maximal effect
How it was run: as §2

[16] = qHTS of pediatric cancer cell lines to identify multiple opportunities for drug repurposing: Confirmatory screen for LAN-5 cells (AID 1347113); further: potency means the concentration at half of the fitted maximal effect; nearly all actives have a fitted effect of over 65% in size
How it was run: as §2

[17] = qHTS of pediatric cancer cell lines to identify multiple opportunities for drug repurposing: Confirmatory screen for DAOY cells (AID 1347114); further: nearly all actives have a fitted effect of over 65% in size
How it was run: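 Viability measured as metabolically active cells via CellTiter-Glo luminescence following 48 hours of compound exposure, 11-point dilutions in confirmatory testing. 500-1,000 cells/well plated 5 hours before dosing; controls were DMSO and 2.3 µM bortezomib.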

[18] = qHTS of pediatric cancer cell lines to identify multiple opportunities for drug repurposing: Confirmatory screen for NB-EBc1 cells (AID 1347115);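 further: cells exposed to compound for 48 h before the viability read; nearly all actives have a fitted effect of over 45% in size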; further: potency means the concentration at half of the fitted maximal effect
How it was run: as §2

[19] = qHTS of pediatric cancer cell lines to identify multiple opportunities for drug repurposing: Confirmatory screen for A673 cells (AID 1347110)
How it was run: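 Cells plated at 500-1,000/well were treated five hours later with multi-point dilutions up to 46 µM final. After two days, CellTiter-Glo was added and luminescence read.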

Measured: Potency

NS(=O)(=O)c1cc2c(cc1Cl)CN(C1CCCCC1)C2=O
not listed: [15] | [16] | [17] | [18] | [19]
inactive: all other assays above

O=C1NC(c2ccccc2)(c2ccccc2)C(=O)N1COP(=O)(O)O
not listed: [15] | [16] | [17] | [18] | [19]
inactive: all other assays above

O=C(Oc1ccccc1)c1cccc(C(=O)Oc2ccccc2)c1
not listed: [15] | [16] | [17] | [18] | [19]
inactive: all other assays above

O=C(NN1CCCC1)NS(=O)(=O)c1ccc(Cl)cc1
not listed: [15] | [16] | [17] | [18] | [19]
inactive: all other assays above

C[N+]1(CC2COC(c3ccccc3)(c3ccccc3)O2)CCCCC1 (stereo unspecified)
not listed: [13] | [15] | [16] | [17] | [18] | [19]
inactive: all other assays above

CCOC(=O)NNc1nncc2ccccc12
not listed: [11] | [15] | [16] | [17] | [18] | [19]
inactive: all other assays above

CC(=O)N[C@@H](CCC(N)=O)C(=O)O
not listed: [9] | [14] | [15] | [16] | [17] | [18] | [19]
inactive: all other assays above

N#CSCC(=O)O
not listed: [12] | [15] | [16] | [17] | [18] | [19]
inactive: all other assays above

CC(=O)N1CCN(c2ccc(O)cc2)CC1
not listed: [12] | [15] | [16] | [17] | [18] | [19]
inactive: all other assays above

CO/N=C(/C(=O)N[C@@H]1C(=O)N2C(C(=O)OCOC(=O)C(C)(C)C)=C(C)CS[C@H]12)c1csc(N)n1
not listed: [13] | [15] | [16] | [17] | [18] | [19]
inactive: all other assays above

CC1(C)OC(=O)Nc2ccc(Br)cc21
not listed: [9] | [15] | [16] | [17] | [18] | [19]
inactive: all other assays above

COC(=O)c1cc(S(N)(=O)=O)ccc1OC
not listed: [11] | [15] | [16] | [17] | [18] | [19]
inactive: all other assays above

CCC(=O)Oc1ccc2c(c1)CC[C@@H]1[C@@H]2CC[C@@]2(C)[C@H]1C[C@@H](OC(=O)CC)[C@@H]2OC(=O)CC
not listed: [9] | [15] | [16] | [17] | [18] | [19]
inactive: all other assays above

C[C@H]1C[C@H]2[C@@H]3CCC4=CC(=O)C=C[C@]4(C)[C@H]3C(=O)C[C@]2(C)[C@@]1(O)C(=O)CO
active: [15] 2.61 µM | [16] 2.93 µM | [18] 8.27 µM
not listed: [19]
inactive: all other assays above

Cc1cccc(OCC(O)CNC(C)(C)C)c1C (stereo unspecified)
not listed: [9] | [15] | [16] | [17] | [18] | [19]
inactive: all other assays above

CN(C)CCOC(c1ccccc1)c1ccc(Br)cc1 (stereo unspecified)
active: [4] 15.4 µM | [9] 21.9 µM
not listed: [10] | [15] | [16] | [17] | [18] | [19]
inactive: all other assays above

Cc1cc(C(C)(C)C)c(O)c(C(C)(C)C)c1
not listed: [12] | [13] | [15] | [16] | [17] | [18] | [19]
inactive: all other assays above

Fc1ccc(C(c2ccc(F)cc2)N2CCNCC2)cc1
not listed: [9] | [13] | [14] | [15] | [16] | [17] | [18] | [19]
inactive: all other assays above

CCCCC(CC)CNC(=O)CC(C)OC(=O)CCC(=O)O (stereo unspecified)
active: [19] 2.61 µM
not listed: [16]
inactive: all other assays above

CC(=O)N(CC(O)CO)c1c(I)c(C(=O)NCCO)c(I)c(C(=O)NCC(O)CO)c1I (stereo unspecified)
not listed: [13] | [15] | [16] | [17] | [18] | [19]
inactive: all other assays above

CC1c2ccccc2CN1NC(=O)c1ccc(Cl)c(S(N)(=O)=O)c1 (stereo unspecified)
not listed: [12] | [15] | [16] | [17] | [18] | [19]
inactive: all other assays above

Cc1ccccc1N1CCN(CCc2nnc3n2CCCC3)CC1
not listed: [13] | [15] | [16] | [17] | [18] | [19]
inactive: all other assays above

CN(C)C(=O)CNC(=O)Cc1ccccc1
not listed: [11] | [12] | [15] | [16] | [17] | [18] | [19]
inactive: all other assays above

CCC(C(=O)NC(=O)NC(C)=O)c1ccccc1 (stereo unspecified)
not listed: [12] | [15] | [16] | [17] | [18] | [19]
inactive: all other assays above
